This is a sample that favours compounds with a hit; in the whole collection about 3.7% have one here.
Nrf2 inh: inhibitors of Nrf2 signaling. A549 ARE-Fluc reporter, luciferase luminescence, 18-24 h. Potency, µM (top dose mostly 46 µM), inactives show at the top dose activity change, negative = inhibition, most hits filed as inhibitors. actives 2.1% (n = 360,000); further: on the % scale 0 is the no-effect control and ±100 the full control effect; nearly all actives have a fitted effect of over 60% in size
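Cells were seeded and rested 2 h, then exposed to compounds for 18-24 h. CellTiter-Fluor was read first as a viability measure. BugLite was added 15 min before the final luminescent read of ARE-luciferase activity in A549 cells.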
Nrf2 ARE act: Nrf2 pathway activation | actives 0.31% (n = 410,000) | AREc32 ARE-luciferase reporter (MCF7-derived line), luminescence, 24 h | Potency, µM (doses to about 46.1 µM), without a hit: at the highest dose activation, actives largely listed as activators; further: % of control where 0% means no effect; nearly all actives have a fitted effect of over 65% in size
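Steps: seed AREc32_Fluc cells (1000/well, 5% FBS OPTI-MEM); incubate overnight at 37 deg C; add 23 nL compound; incubate 24 hr; add Steady-Glo; hold 30 min RT; read luminescence.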
A549 tox-1: counter-screen for Nrf2 inhibitors: cytotoxicity in A549 cells; actives 0.16% (n = 390,000); Potency, µM (doses to about 46 µM), inactives show top-dose activity change, negative = cytotoxicity, hits mostly inhibitors; A549 ARE-Fluc cells, CellTiter-Fluor viability, 18-24 h; further: on the % scale 0 is the no-effect control and ±100 the full control effect
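A549 ARE_Fluc cells in 5% FBS OPTI-MEM were exposed to compounds in concentration-response for 18-24 h at 37 deg C. Viability was read by CellTiter-Fluor fluorescence (Ex 405/Em 525) after 30 min, before the luciferase read.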
ELG1 DNA repair: ELG1-dependent DNA repair inhibition | HEK293T ELG1-luciferase reporter, luminescence, 16 h; DNA damage induced by 5-fluorouridine | Potency, µM (top dose mostly 46.1 µM), inactives show at the highest dose activity change, negative = inhibition, actives largely listed as inhibitors | actives 2.3% (n = 330,000) | AID 504467; further: on the % scale 0 is the no-effect control and ±100 the full control effect; nearly all actives have a fitted effect of over 55% in size
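Reporter activity after DNA damage by 5-fluorouridine is monitored. Compound-treated cells incubate 16 hr at 37 °C, then ONE-Glo is added for 30 min before luminescence reading.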
FLuc counter 3: blocks purified firefly luciferase in Nrf2 counterscreen; shares compounds with Nrf2 inh; purified firefly luciferase, luminescence inhibition; Potency, µM (top dose mostly 57.5 µM), for inactives: at the top dose activity change, negative = inhibition, usual class: inhibitors; actives 4% (n = 1,400); AID 720522; further: on the % scale 0 is the no-effect control and ±100 the full control effect; nearly all actives have a fitted effect of over 65% in size
Target sequence (P08659 whole entry, looked up): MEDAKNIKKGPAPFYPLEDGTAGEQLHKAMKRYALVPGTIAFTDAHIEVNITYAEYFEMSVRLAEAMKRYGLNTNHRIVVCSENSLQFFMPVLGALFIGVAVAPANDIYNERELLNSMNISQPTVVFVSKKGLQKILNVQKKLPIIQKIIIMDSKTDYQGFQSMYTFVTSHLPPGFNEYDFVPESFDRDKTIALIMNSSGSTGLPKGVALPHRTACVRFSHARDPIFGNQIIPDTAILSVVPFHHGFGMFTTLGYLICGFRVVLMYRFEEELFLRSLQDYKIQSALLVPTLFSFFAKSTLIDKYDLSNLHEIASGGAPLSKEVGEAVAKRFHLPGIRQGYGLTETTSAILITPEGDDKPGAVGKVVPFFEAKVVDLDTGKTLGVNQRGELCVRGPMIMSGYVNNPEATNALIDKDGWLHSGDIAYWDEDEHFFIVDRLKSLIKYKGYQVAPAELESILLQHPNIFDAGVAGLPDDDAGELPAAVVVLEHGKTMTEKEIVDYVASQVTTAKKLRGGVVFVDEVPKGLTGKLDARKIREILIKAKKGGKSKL
A549 tox-2: toxic to A549 ARE-Fluc cells in Nrf2 counterscreen. shares compounds with Nrf2 inh. A549 ARE-Fluc cells, cytotoxicity counterscreen. Potency, µM (titrated, usually from 46.1 µM), for inactives: at the top dose activity change, negative = cytotoxicity, hits mostly inhibitors. actives 2% (n = 1,400);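 further: cells exposed to compounds for 18 to 24 hours; on the % scale 0 is the no-effect control and ±100 the full control effect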
Nrf2 ARE inh: reduces Nrf2 ARE reporter signal in A549 cells; Potency, µM (titrated, usually from 46.1 µM), for the others: at the highest dose activity change, negative = inhibition, actives largely listed as inhibitors; actives 74% (n = 1,400); shares compounds with Nrf2 inh; A549 ARE-firefly luciferase reporter, luminescence; further: on the % scale 0 is the no-effect control and ±100 the full control effect; nearly all actives have a fitted effect of over 65% in size
The depositor's hits bear a star; ? = inconclusive; · = no result given; [ ] = dose if it differs, or a comment. The call rests on the fitted dose curve; in most records, active means well fitted curve in the direction sought with a large enough effect; inconclusive means small, poorly fitted or top-dose-only effect, or another doubt; inactive means no such curve, though single readings can be large; an effect the other way counts as inactive or inconclusive. Potency means the concentration at half of the fitted maximal effect.

SMILES	Nrf2 inh	Nrf2 ARE act	A549 tox-1	ELG1 DNA repair	FLuc counter 3	A549 tox-2	Nrf2 ARE inh
CCOC(=O)c1cc(-c2ccc(C)cc2)n(CCC(=O)NCc2ccccc2)c1C	8.2µM*	-0.2%	-21.4%	·	0.6%	-15.4%	-23.0%
Cc1cc(C)c(NC(=O)CSc2nc3c([nH]c4ccccc43)c(=O)n2C)c(C)c1	·	0.7%	-3.2%	·	·	·	·
O=[N+]([O-])c1cccc2nc3ccccc3c(NCCCn3ccnc3[N+](=O)[O-])c12	0.146µM*	13.5%	?	·	?	?	·
NC(=Nc1nc(-c2ccccn2)cc2ccccc12)c1ccccn1	1.46µM*	-0.9%	-16.7%	·	-3.3%	-23.4%	1.64µM*
COc1ccc(CN(C)c2ccc(S(=O)(=O)N3CCN(C)CC3)cc2[N+](=O)[O-])cc1OC	1.3µM*	-0.5%	-3.1%	2.9%	-28.4%	1.7%	?
CCOc1ccc(C(=O)Nc2ccc(S(=O)(=O)N(Cc3ccccc3)c3ccccc3)cc2)cc1	2.06µM*	-1.1%	-10.1%	·	-0.9%	-0.7%	1.64µM*
CC(=O)OCC(=O)C1(O)CCC2C3CC(F)C4=CC(=O)CCC4(C)C3C(O)CC21C (configuration not stated)	0.0651µM*	-0.2%	-4.7%	·	0.7%	-12.1%	0.0184µM*
COc1cccc(C(=O)N(Cc2ccccc2)Cc2cc3cc4c(cc3[nH]c2=O)OCCO4)c1	2.59µM*	-0.2%	-18.0%	?	-4.0%	-23.1%	?
C=CCOC(=O)C1=C(C)NC(SCC(N)=O)=C(C#N)C1c1ccc(C)cc1 (configuration not stated)	13.2%	0.3%	-0.7%	17.9%	·	·	·
COc1cccc(-c2nnc3n2N=C(C(C)(C)C)CS3)c1	7.31µM*	-1.3%	-27.1%	?	-2.3%	?	·
Cn1cccc1C(=O)NC(=O)COC(=O)CNC(=O)c1ccc(Cl)cc1Cl	2.59µM*	-1.1%	1.8%	-18.8%	?	2.6%	7.31µM*
Cn1nc(C(=O)Nc2ccc(-n3cnnn3)cc2)c2ccccc2c1=O	?	-0.1%	-1.0%	?	·	·	·
O=C(CCN1C(=O)/C(=C/c2ccccc2Cl)SC1=S)Nc1ccccc1C(=O)O	-1.8%	?	0.6%	-1.1%	·	·	·
CC(C)(C)OC(=O)CC[C@@H](C(=O)NCCCCCCCCCCC(=O)N1CCN(C(=O)OC(C)(C)C)CC1)n1cc(CCCCCNC(=O)OC(C)(C)C)nn1	?	5.1%	-0.1%	-21.3%	·	·	·
CCOC(=O)N1CCN(C(=O)c2ccc(Cn3c(=S)[nH]c4ccc(Br)cc4c3=O)cc2)CC1	4.11µM*	0.1%	?	7.3µM*	-17.9%	?	8.2µM*
CCOC(=O)c1ccc(Nc2nc3nonc3nc2Nc2cccc(C)c2C)cc1	2.31µM*	-0.5%	?	·	15.1µM*	?	5.8µM*
CN(Cc1ccno1)Cc1cn(Cc2ccccc2)nc1-c1ccc2c(c1)OCO2	-21.5%	0.3%	0.8%	?	·	·	·
COc1ccc(NC(=O)c2ccc(-c3nc(CSc4ccccc4)c(C)o3)cc2)c(OC)c1	-26.4%	0.1%	8.9%	·	·	·	·
COc1ccc(OC)c(Nc2nc(-c3sc(NC(=O)C(C)(C)C)nc3C)cs2)c1	8.2µM*	6.3%	-0.2%	?	-25.0%	-19.0%	?
O=C(c1cnn2c(C(F)(F)F)cc(-c3ccco3)nc12)N1CCCCCC1	30.3%	0.3%	-0.4%	0.4%	·	·	·
COc1ccc(OC)c(CN2CCN(C(=O)[C@@H](NC(=O)c3cccc(C)c3)C(C)C)CC2)c1	-20.6%	0.2%	-9.4%	?	·	·	·
Cc1ccc2c(c1)sc1nc(=O)n(-c3ccc(Cl)cc3)c(=O)n12	-6.7%	5.2%	2.0%	28.3%	·	·	·
CC[n+]1c(/C=C/N(C)c2ccccc2)oc2ccc(F)cc21	6.51µM*	6.8%	-22.6%	-0.1%	2.0%	-12.6%	5.8µM*
CC1CCN(C(=O)CCc2nnc3ccc(N4CCC5(CC4)OCCO5)nn23)CC1	-10.2%	0.1%	1.1%	4.6%	·	·	·
Cc1ccc(C(=O)NNC(=O)C2CCN(c3ncccn3)CC2)cc1	17.6%	-0.5%	4.9%	1.4%	·	·	·
SMILES	Nrf2 inh	Nrf2 ARE act	A549 tox-1	ELG1 DNA repair	FLuc counter 3	A549 tox-2	Nrf2 ARE inh
C#CCN1C=CC(=O)[C@@H](OC(=O)Nc2ccc(C)cc2)[C@H]1c1ccccc1Br	?	2.9%	-7.5%	·	·	·	·
COc1ccc(S(=O)(=O)N2CCC(C(=O)Nc3ccc(Oc4ccccc4)cc3)CC2)cc1	?	0.1%	-0.4%	·	-1.5%	-14.1%	?
Cc1nn(C)c(C)c1NC(=O)COc1ccc(Cl)cc1Br	8.2µM*	0.3%	-12.3%	3.1%	-9.9%	-6.7%	7.31µM*
CCCCCCCCCn1ccc(=N)cc1	3.26µM*	4.1%	?	0.411µM*	2.9%	-23.7%	8.2µM*
O=C(CCCN1C(=O)/C(=C/c2ccccc2Cl)SC1=S)NNC(=O)c1ccc(Cl)cc1Cl	6.51µM*	-2.2%	-0.3%	-19.0%	-11.9%	-19.4%	7.31µM*
Nc1cc[n+](CC(=O)c2ccc3c(c2)OCCO3)cc1	2.06µM*	-0.9%	?	-6.6%	-3.7%	?	5.8µM*
COc1ccc(N2CCN(S(=O)(=O)c3ccc4c(c3)CC(C)N4C(C)=O)CC2)cc1 (configuration not stated)	9.2µM*	-0.7%	-9.4%	·	4.0%	-4.0%	5.8µM*
CNc1ccc(Br)cc1C(O)c1ccccc1 (configuration not stated)	12.9%	-0.6%	1.1%	?	·	·	·
Cc1cc(-n2c(C)cc(C(=O)CSc3ncnc4ccccc34)c2C)no1	4.61µM*	6.0%	?	-11.6%	?	-1.5%	16.4µM*
CC(=C\c1ccccc1)/C=C1/SC(=S)N(CCCC(=O)O)C1=O	-21.4%	-2.1%	-9.1%	?	·	·	·
CC1(C)COCN1S(=O)(=O)c1ccc(C(=O)Nc2nnc(-c3ccc(Cl)s3)o2)cc1	6.31µM*	-0.9%	?	?	-14.7%	?	5.17µM*
O=C(c1cc(S(=O)(=O)N2CCN(c3ccccc3)CC2)ccc1Cl)N1CCCC(C(F)(F)F)C1 (configuration not stated)	4.61µM*	-0.2%	-14.5%	4.3%	1.7%	-1.1%	5.17µM*
OC(c1cccc(OCc2ccccc2)c1)c1nnc(-c2ccccc2)o1 (configuration not stated)	?	0.6%	-5.7%	-14.7%	·	·	·
